Shown is part of a subset that was picked to be rich in hits.
Tgondii IFNg: inhibitors of Toxoplasma gondii growth with IFN-gamma; activity change, negative = inhibition, % (no concentration beside the values); AID 1259416; hit rate 3.8% among 69,000; Toxoplasma gondii growth in IFN-gamma-treated host cells; hits give low values; in the data active means activity change below about -70%, passing the limit was not always enough;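 further: host cells are HeLa cells infected with Toxoplasma gondii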
* hit, by the source's call; ! = a repeat was not active.

SMILES | Tgondii IFNg
Cc1cccc(Cn2nc(NC(=O)c3ccncc3)cc2C)c1 | 2.1
Nc1ccccc1NC(=O)c1cccnc1 | 45.6
CCN1c2cc(C)ccc2-n2cccc2C12CCN(C(=O)Nc1cc(OC)ccc1OC)CC2 | -110.7*
COc1ccc(C(=O)NCCc2sc(-c3ccc(F)cc3)nc2C)cc1 | -21.7
CN(C)S(=O)(=O)c1ccc2c(c1)cc(C(=O)NCc1ccco1)n2Cc1ccncc1 | 30.9
O=C(NCCc1csc(-c2ccc(F)cc2)n1)c1cccc(C(F)(F)F)c1 | -34.3
O=C(Cn1ncc2c(N3CCN(c4ccccn4)CC3)ncnc21)NCc1ccco1 | -97.0*
Cc1nc2c(c(=O)n1C)CCN(C(=O)CN1CCC(c3ccccc3)C1)CC2 (centres undefined) | 5.1
COc1cc(-c2nnc(C3CCCCC3)o2)ccc1OCc1ccccc1 | -81.2*
O=C(c1ccco1)N1CC[C@@H](N2CCOCC2)[C@H]1Cc1cccnc1 | -1.8
Cc1cc(C2CCCCC2)n(O)c(=O)c1 | -82.2*!
O=C(Nc1cccc2ccccc12)N1CCOCC1 | 180.6
CCN(CC)Cc1ccccc1NC(=O)c1cn2cc(Cl)ccc2n1 | 6.2
CC(=O)O/N=C1/C(=O)N(Cc2cc(Cl)ccc2Cl)c2ccc(Cl)cc21 | -79.2*
CCCCC(=O)O[C@H]1CC[C@H]2[C@@H]3CCc4cc(O)ccc4[C@H]3CC[C@]12C | -35.0
Cn1cccc1CN1C[C@H]2CN(Cc3cccs3)C[C@H]2C1 | -34.0
Cc1ccccc1CCNC(=O)c1ccc(-c2nc(CN3CCN(c4ccccc4)CC3)c(C)o2)cc1 | -71.3*
CC(CCc1ccco1)NC(=O)c1cc(Cn2ccc3ccccc32)[nH]n1 (centres undefined) | 16.7
CC(=O)O[C@]1(C(C)=O)CC[C@H]2[C@@H]3C=CC4=CC(=O)CC[C@]4(C)[C@H]3CC[C@@]21C | 13.6
CCOC1CC2(CCN(Cc3nccn3C)CC2)C1 | 57.3
CN(C)C(=O)N1CCO[C@H]2[C@@H](Oc3cccnc3)CC[C@H]21 | 19.7
CN1C(=O)C(OC(=O)c2ccccc2)N(c2ccc(Cl)c(Cl)c2)C1=O (centres undefined) | -7.5
CN(c1cncc(C(=O)NCc2cccnc2)c1)S(=O)(=O)c1ccccc1 | -3.3
O=C(Nc1ccc(Br)cc1)C1CC(c2c(F)cccc2Cl)=NO1 (centres undefined) | -0.3
COc1ccc(C(=O)NCCc2csc(-c3ccc(F)cc3)n2)c(OC)c1 | -96.7*
SMILES | Tgondii IFNg
COc1ccc(S(=O)(=O)Nc2ccc3c(c2)C(=O)N([C@H](C)CO)C[C@H](C)[C@H](CN(C)Cc2ccc(C(F)(F)F)cc2)OCCCC[C@@H](C)O3)cc1 | 21.1
Cc1cc2c(N3CCC4(CC3)CNC(=O)C4)ncnc2s1 | 7.0
O=C1NCCN2CCN(Cc3c(-c4ccccc4)nc4ncccn34)CC12 (centres undefined) | -4.9
Cc1cc(C)c2nc(C)cc(C(=O)Nc3ccccc3-c3ccccc3)c2c1 | -29.6
COc1ccc(-c2nc3c(s2)CN(S(=O)(=O)c2ccc(OC)c(OC)c2)CC3)cc1 | -16.5
Cc1cnccc1N1CCCN(c2cc(N3CCOCC3)nc(N)n2)CC1 | -6.0
COc1cccc(-c2nc3c(s2)CN(C(=O)Nc2ccc(OC)cc2OC)CC3)c1 | 35.1
Fc1cnc(N2CCO[C@@H]3[C@H]2CC[C@H]3OCc2ccccn2)nc1 | 1.4
COc1ccc(-c2nc3c(s2)CN(S(=O)(=O)c2cccc(F)c2)CC3)cc1 | -4.5
COc1ccccc1NC(=O)Nc1ccc(-c2nc(-c3ccc(C)cc3C)co2)cc1 | -16.7
C=CCN1C(=O)C(CCC(=O)O)NC1=S (centres undefined) | -8.8
COc1cccc(OCCCN2CCC3(CCCO3)CCC2=O)c1 (centres undefined) | 17.8
COc1ccc(CNC(=O)CCC2N=C3c4ccccc4N=C(SCc4ccccc4Cl)N3C2=O)cc1 (centres undefined) | -27.7
COc1cccc(-n2cc(CN(C)Cc3cnn(C)c3)cn2)c1 | -3.3
C=CCOCC12CCCOC1CCN(S(=O)(=O)C1CC1)C2 (centres undefined) | 49.4
COc1ccc(Cl)cc1CNCc1cccnc1 | 6.1
COc1ccc(-c2cc(-c3ccc4ccccc4c3)n(C)c2-c2ccc(F)cc2)cc1 | -93.6*
Cc1cc(-c2nn(C)c(Cl)c2CN2CC[C@H](CO)[C@@H](O)C2)no1 | 35.5
COc1ccccc1-c1ccc2c(c1)O[C@H](CN(C)CC1CCOCC1)[C@@H](C)CN([C@@H](C)CO)S2(=O)=O | -19.2
Cc1ccc(NC(=O)CN2C(=O)CCc3cc(Br)ccc32)cc1 | 66.5
Cc1oc(-c2ccc(C(=O)NCCc3ccccc3)cc2)nc1CN1CCN(c2ccccc2)CC1 | -59.4
COc1ccc(Cc2ncc3c(n2)CN(C(=O)[C@@H](O)c2ccccc2)C3)cc1 | 0.4
C#C[C@]1(O)CCC2C3CCc4cc(OC5CCCC5)ccc4C3CC[C@@]21C (some centres undefined) | -6.0
O=C1OCc2ccc(NS(=O)(=O)NCc3ccccc3)cc21 | 11.0
CCOC(=O)c1cc(C)nc2c1c(=O)n(Cc1nc(-c3cccc(Cl)c3)oc1C)c(=O)n2C | 9.9
SMILES | Tgondii IFNg
CCc1cccc(OCCCN(C)C(=O)c2cccc3nccnc23)c1 | -39.9
Cc1occc1C(=O)N1CCC2(CC(Nc3cccc(C#N)n3)CO2)C1 (centres undefined) | -98.0*
CC(C)NC(=O)N1CCC(c2nnc3ccc(C(=O)C4CCC4)cn23)C1 (centres undefined) | 11.6
Cc1ccc(-c2nc3c(s2)CN(C(=O)Nc2cc(C)ccc2C)CC3)cc1 | -34.8
O=C(O)CS(=O)(=O)/C=C/c1ccccc1 | -3.9
Cc1ccccc1C1CCCN1C(=O)Cn1nc(C(F)(F)F)cc1C (centres undefined) | 164.6
O=C(Cn1ncc2c(N3CCCCCC3)ncnc21)NCc1ccc(F)cc1 | -98.6*
c1ccc2c(c1)OCC(c1csc3ncnc(N4CCCCC4)c13)O2 (centres undefined) | -89.8*
CCCCNc1nc(C(=O)OCC)nc2ccccc12 | 0.6
CC(=O)[C@H]1CC[C@H]2[C@@H]3CCC4=CC(=O)CC[C@]4(C)[C@H]3CC[C@]12C | -88.4*
COc1ccc(N2CCN(C(=O)c3cc4cccnc4n(Cc4ccc(F)cc4)c3=O)CC2)cc1 | 32.9

Source: PubChem (Broad Institute)
